CendR NRP1 mod: modulators of CendR peptide binding to NRP-1, primary screen, biochemical, fluorescence polarization, uHTS; Neuropilin-1 (Homo sapiens), O14786; FAM-RPARPAR peptide binding to NRP-1; inhibition, % at 25 µM; 360,000 compounds, 0.85% hits; AID 602438, 2012;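 active = inhibition or corrected inhibition above about 18%, plus a signal ratio from 0.5 to 1.5, limit read from the data, passing the limit was not always enough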
ALR inh: inhibitors of human ALR sulfhydryl oxidase, primary screen, biochemical, H2O2 detection, HRP-luminol luminescence, single point; purified ALR, DTT oxidation; 290,000 compounds, 3.8% hits; AID 485317, 2010; inhibition, % (no concentration beside the values); FAD-linked sulfhydryl oxidase ALR (Homo sapiens), P55789;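 active = mean replicate inhibition above about 79%, with every replicate also reaching it, limit read from the data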
M18AAP inhibitor: PfM18AAP inhibitors, malaria aminopeptidase, primary screen, biochemical, QFRET, recombinant enzyme. M18 aspartyl aminopeptidase (Plasmodium falciparum 3D7). inhibition, % at 7.35 µM. 290,000 compounds, 1.2% hits. AID 1822, 2009. H-Glu-NHMec fluorogenic cleavage;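 active = inhibition above the campaign mean inhibition over all tested compounds plus 3 SD, cut at about 28% in these data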;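 note: 0% = plate median of test compound wells and 100% = 2 mM ZnCl2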
A3A deaminase: APOBEC3A ssDNA deaminase inhibitors, primary screen, selectivity assay for APOBEC3G inhibitor project, biochemical, FAM/TAMRA oligo cleavage fluorescence. recombinant A3A, FAM/TAMRA ssDNA deamination fluorescence. inhibition, % at 20 µM. DNA dC->dU-editing enzyme APOBEC-3A (Homo sapiens), P31941. 330,000 compounds, 0.41% hits;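 active = at least 40% inhibition at 20 µM here, with at most 30% in a related deaminase screen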;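 note: plate controls were A3A with DMSO for no effect and wells lacking A3A enzyme for full effect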
Target sequence (P31941 whole entry, looked up): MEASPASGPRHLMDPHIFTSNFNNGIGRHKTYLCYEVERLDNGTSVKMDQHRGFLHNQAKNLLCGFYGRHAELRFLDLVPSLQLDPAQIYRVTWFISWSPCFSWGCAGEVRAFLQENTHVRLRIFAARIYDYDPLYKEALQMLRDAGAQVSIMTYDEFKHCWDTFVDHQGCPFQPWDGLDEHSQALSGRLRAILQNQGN
A3G deaminase: APOBEC3G DNA deaminase inhibitors, primary screen, biochemical, fluorescence, single-stranded DNA substrate, uHTS. inhibition, % at 20 µM. recombinant A3G, ssDNA deamination FAM/TAMRA fluorescence. DNA dC->dU-editing enzyme APOBEC-3G (Homo sapiens), Q9HC16. 330,000 compounds, 0.28% hits;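 active = inhibition of at least 40% at 20 µM, with no more than 30% in the related APOBEC3A deaminase screen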;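 note: plate controls were DMSO wells with A3G for no effect and wells lacking A3G enzyme for full effect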
Target sequence (Q9HC16 whole entry, looked up): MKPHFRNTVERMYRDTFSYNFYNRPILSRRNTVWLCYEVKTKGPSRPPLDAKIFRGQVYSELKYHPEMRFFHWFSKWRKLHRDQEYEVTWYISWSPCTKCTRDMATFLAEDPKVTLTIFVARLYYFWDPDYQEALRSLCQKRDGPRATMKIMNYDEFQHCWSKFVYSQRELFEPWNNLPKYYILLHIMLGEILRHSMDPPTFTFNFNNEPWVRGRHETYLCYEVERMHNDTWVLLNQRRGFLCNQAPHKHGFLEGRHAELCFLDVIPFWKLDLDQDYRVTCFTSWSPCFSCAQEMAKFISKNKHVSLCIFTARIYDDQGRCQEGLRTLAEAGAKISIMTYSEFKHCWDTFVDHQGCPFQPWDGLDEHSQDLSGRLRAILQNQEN
Yeast superoxide: reduction of superoxide in aged yeast, primary screen, HTS | S. cerevisiae aged cells, superoxide DHE fluorescence; hits give low values | superoxide response (% of plate mean), % at 10 µM | 330,000 compounds, 0.18% hits;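 active = superoxide response under a set limit, about three screen SD below normal, cut at about 65% in these data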;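 note: yeast aged for seven days with compound at 30 °C before DHE staining; 100% = average MFI of all compound-treated wells on the plate with controls excluded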
Active calls of the source: *; · = no result given. A selection: hits, their analogues and other compounds. The true share with any hit is near 5.2%.

SMILES | CendR NRP1 mod | ALR inh | M18AAP inhibitor | A3A deaminase | A3G deaminase | Yeast superoxide
O=C(N/C(=C\c1cccc(Br)c1)C(=O)N1CCOCC1)c1ccco1 | 4 | -5 | -12 | 2 | -1 | 98
COc1ccc(Cl)cc1NC(=O)CSc1nc(-c2ccccc2)cc(=O)[nH]1 | -9 | -2 | -15 | -7 | 6 | 114
Oc1c(Br)cc(/C=N/n2c(-c3ccccc3)n[nH]c2=S)c(Br)c1O | · | · | 33* | · | · | 111
O=C(CSc1nnc(CNC(=O)c2ccco2)o1)Nc1nc2ccccc2s1 | -9 | -8 | 29* | -4 | -9 | 100
C/C(=C\c1ccc2c(c1)OCO2)C1Nc2cccc3cccc(c23)N1 | 17* | -15 | · | -3 | -11 | 84
NS(=O)(=O)c1ccc(CCNCc2ccccc2OCc2ccc(F)cc2)cc1 | -5 | · | 0 | -3 | -9 | 104
Cc1cccc(CSc2nn3c(=O)c(C)nnc3s2)c1 | 0 | 99* | -8 | 0 | -6 | 113
CC(=O)Nc1ccc(NC(=O)CN2C(=O)NC3(CCCCCCC3)C2=O)cc1 | 7 | 10 | · | -1 | -5 | 103
CC(NC(=O)CCCCCNC(=O)N1CCn2c1nc1ccccc12)c1ccccc1 (stereo not given) | -1 | 92* | 13 | -5 | -5 | 90
S=C(NCCc1ccccc1)Nc1ccc(Nc2ccccc2)cc1 | 14 | 98* | 4 | -4 | -4 | 107
COc1ccc(N2CCN(C(=O)CCc3c[nH]c4ccccc34)CC2)cc1 | -7 | 59 | 4 | -5 | -5 | 97
COc1ccc(S(=O)(=O)N(C)CC(=O)N2CCCCC2)cc1Cl | 27* | -3 | -11 | -4 | -6 | 92
CCCCNC(=S)Nc1ccc(SC(F)F)cc1 | 11 | 98* | -5 | -2 | -2 | 100
CCc1nnc(NC(=O)CSc2nnc(COc3ccccc3C)o2)s1 | 4 | -8 | 27 | 1 | -3 | 95
O=C(CSc1nnc(-c2ccc(O)cc2)n1Cc1ccco1)c1cccs1 | -9 | 99* | -7 | -2 | -3 | 117
N#CCC(=O)N/N=C/c1cccc(Oc2ccccc2)c1 | -6 | -3 | 30* | -4 | -10 | 96
O=C(CN1CCN(c2ccccc2)CC1)Nc1ccc2c(c1)OCCO2 | 1 | 55 | -7 | 4 | -3 | 103
O=C(CN1CCN(c2ccc(O)cc2)CC1)N(C1CC1)C1CCS(=O)(=O)C1 (stereo not given) | 13 | 99* | · | 0 | 1 | 90
O=C(COC(=O)c1n[nH]c2ccccc12)Nc1ccc(S(=O)(=O)N2CCCC2)cc1 | -11 | -16 | 3 | -5 | -7 | 88
O=C(COc1ccccc1)NCC(=O)Nc1ccc(S(=O)(=O)NCc2ccco2)cc1 | 2 | 4 | 2 | -1 | -3 | 81
COc1ccccc1NC(=O)C1Cc2ccccc2CN1C(=O)c1ccco1 (stereo not given) | -3 | · | 11 | -1 | -10 | 105
Cc1cccc(C)c1NC(=O)c1cc(S(=O)(=O)N2CCOCC2)cn1C | -5 | -10 | 7 | 0 | -8 | 92
CN(C(=O)CSc1nc(-c2ccc(C(C)(C)C)cc2)c(C#N)c(=O)[nH]1)C1CCCCC1 | -80 | 93* | -7 | 0 | -1 | 105
Oc1ccc2ccc3[nH]cnc3c2c1 | 1 | 100* | 4 | 10 | -5 | 87
CCCCCCOc1ccc(/C(N)=N/O)cc1 | -1 | 99* | -4 | -2 | -2 | 99
SMILES | CendR NRP1 mod | ALR inh | M18AAP inhibitor | A3A deaminase | A3G deaminase | Yeast superoxide
COc1cccc(-n2nnnc2S(C)(=O)=O)c1 | -3 | 99* | -54 | -4 | 5 | 117
O=C(NCc1cccnc1)/C(=C/c1ccco1)NC(=O)c1ccccc1 | -10 | 5 | 1 | -2 | -3 | 95
Cc1oc2c(C)c3oc(=O)c(CCC(=O)NCCCCCC(=O)O)c(C)c3cc2c1C | 11 | 59 | -4 | 1 | -1 | 83
COc1ccc(S(=O)(=O)NCC2CCC(C(=O)NCC(OC)OC)CC2)cc1 (stereo not given) | 5 | 1 | 3 | -3 | -6 | 99
COC(=O)c1ccc(/C=N/Nc2nc(-c3ccc(Cl)cc3Cl)cs2)cc1 | · | · | -3 | · | · | ·
CC(C)(C)NC(=S)Nc1ccc(Nc2ccccc2)cc1 | 4 | 99* | 18 | 0 | 5 | 81
CCN1CCN(/C=N/c2nc(C)cs2)CC1 | -1 | -11 | -9 | 0 | -4 | 89
O=C(NNc1ccccn1)C(=O)NNS(=O)(=O)c1ccc(Cl)cc1 | -4 | 99* | 21 | -3 | -5 | 96
Cc1cccc(N2CCN(C(=O)c3cccc(N4C(=O)C5CC=CC(C)C5C4=O)c3)CC2)c1C (stereo not given) | 3 | -18 | 5 | 2 | -6 | 88
O=C(CSc1ncnc2ccccc12)NCc1ccco1 | -10 | 99* | 2 | 7 | 5 | 97
O=C(O)CN1C(=O)/C(=C\c2cccc(OCc3ccc(F)cc3)c2)SC1=S | -26 | 68 | -6 | -2 | -7 | 125
COc1ccc(OC)c(NC(=O)C(=O)c2cn(CC(=O)N3CCCC3)c3ccccc23)c1 | -2 | -17 | 2 | -3 | -9 | 89
CCN(CC)c1ccc(C=Nc2ccc(N(C)C)cc2)c(O)c1 | -123 | 98* | 19 | -1 | 7 | 100
Cc1cc(C(=O)COC(=O)[C@H](C)NC(=O)c2ccco2)c(C)n1Cc1ccco1 | 10 | 2 | -9 | 8 | -1 | 84
CC(=O)Nc1ccc(C(=O)N2CCCCC2c2cc(C(=O)Nc3ccccc3)no2)cc1 (stereo not given) | -14 | · | · | · | · | ·
CC1Cc2nc(SCC(=O)NCc3ccccc3)n(Cc3ccccc3)c(=O)c2S1 (stereo not given) | -1 | -2 | 0 | 2 | 0 | 100
Nc1cc(=O)[nH]c(SCC(=O)Nc2ccc(Br)cc2)n1 | 8 | 98* | 3 | -5 | -4 | 109
O=C1CSC(=NC2CCCCC2)N1 | 2 | 98* | 7 | -18 | -7 | 75
CCOC(=O)Cn1c2ccc(OC)cc2c2nc3ccccc3nc21 | 126 | -3 | 2 | 1 | -5 | 100
N#CC1=C(N)Oc2cc(N)ccc2C1c1ccsc1 (stereo not given) | -14 | -3 | 9 | 1 | 1 | 98
CC(=O)NNc1nc(-c2ccccc2)cs1 | -8 | 11 | 23 | 0 | 1 | 99
CCCc1cc(C(=O)N2CCCC(Nc3ccc(C)c(C)c3)C2)n(C)n1 (stereo not given) | 2 | 98* | 4 | -2 | -3 | 100
